Bioassay records (PubChem)
ADAM10 inh – inhibitors of human ADAM10; O14672; recombinant ADAM10, EDANS/DABCYL FRET peptide cleavage, 3 h; inhibition, % at 7 µM; 370,000 compounds, 0.62% hits;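 active means inhibition above a per-campaign cutoff equal to the mean of compounds falling between control-based bounds plus 3 SD, cut at about 20% in these data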;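 further: 0% = DMSO wells while the 100% control is not disclosed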
ADAM17 inh – inhibitors of human ADAM17; recombinant ADAM17, EDANS/DABCYL FRET peptide cleavage; AID 720648; P78536; 370,000 compounds, 0.83% hits; inhibition, % at 6.95 µM;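 active means inhibition above the mean of compounds lying between control limits plus 3 SD, set per campaign, cut at about 8.5% in these data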;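 further: 0% = DMSO-only wells as the low control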
Target sequence (P78536 215-824 limits assumed): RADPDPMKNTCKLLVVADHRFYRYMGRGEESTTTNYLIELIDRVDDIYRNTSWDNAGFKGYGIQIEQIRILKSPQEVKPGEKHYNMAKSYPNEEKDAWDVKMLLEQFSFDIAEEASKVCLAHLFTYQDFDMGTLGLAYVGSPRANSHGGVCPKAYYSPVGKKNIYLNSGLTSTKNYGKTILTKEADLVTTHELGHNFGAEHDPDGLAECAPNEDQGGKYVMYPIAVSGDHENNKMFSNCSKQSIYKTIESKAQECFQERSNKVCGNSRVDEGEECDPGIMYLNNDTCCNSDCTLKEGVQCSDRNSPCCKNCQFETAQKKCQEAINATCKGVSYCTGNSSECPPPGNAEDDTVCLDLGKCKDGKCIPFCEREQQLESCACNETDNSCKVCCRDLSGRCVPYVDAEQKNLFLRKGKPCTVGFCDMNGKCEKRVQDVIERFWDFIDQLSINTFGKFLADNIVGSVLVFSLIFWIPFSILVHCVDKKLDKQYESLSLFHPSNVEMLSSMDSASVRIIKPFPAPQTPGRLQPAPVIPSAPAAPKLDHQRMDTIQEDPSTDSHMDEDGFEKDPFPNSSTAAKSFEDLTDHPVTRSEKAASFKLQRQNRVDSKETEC
aDG glyco up – alpha-DG glycosylation activation. Pro5-aDG cells, alpha-DG glycosylation AlphaScreen (IIH6); 0% Pro5, 100% B10-LARGE cell signal. activation, % at 10 µM. 360,000 compounds, 0.22% hits. AID 624168;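 active means activation of at least 8% versus controls, or a plate z-score of at least 8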;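 further: Pro5 are CHO cells carrying HIG-tagged alpha-DG that lacks glycosylation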
NR3A LBD binder – modulators (binders) of human NR3A ligand-binding domain; NR3A LBD differential scanning fluorimetry, Tm shift; 0% = protein alone, 100% = glycine-bound protein; AID 1259313; Tm shift relative to glycine control, % at 25 µM; 340,000 compounds, 2.5% hits;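 active means melting temperature shift of at least 10% of the positive control shift, at one fixed dose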
FAS-TE inh – FAS thioesterase (human) inhibition | 360,000 compounds, 0.67% hits | recombinant FAS-TE, OMFH fluorogenic substrate, fluorescence endpoint | inhibition, % at 15 µM;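 active means compounds whose normalised, plate-corrected inhibition of enzyme fluorescence in the single-dose primary screen is 50% or more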;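 further: 0% = DMSO with enzyme and 100% = substrate without enzyme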
An asterisk follows results filed as active; . = no result given. Sampled rows, rich in hits. Any-hit rate of the full collection: about 4%.

SMILES	ADAM10 inh	ADAM17 inh	aDG glyco up	NR3A LBD binder	FAS-TE inh
O=C(COC(=O)CCSc1ccc(Cl)cc1)NCCc1ccccc1	7	3	0	16*	-5
Cc1cc(F)ccc1-c1cc(C(=O)Nc2ccc(F)cc2)[nH]n1	0	1	0	.	-6
O=C1C(Cl)=C(Nc2ccccc2O)C(=O)N1CCc1ccccc1	33*	16*	0	-6	-16
CSCCC(NC(=O)c1ccccc1)C(=O)Nc1ccncc1 (configuration not stated)	0	-1	0	1	-5
CCOc1ccc(-c2nnc3ccc(SCC(=O)Nc4nc5ccccc5s4)nn23)cc1	-38	-14	0	5	6
COc1ccc(NC2=NC3(CCCCC3)N=C(N)N2)cc1	-2	-8	0	-4	-6
COC(=O)c1ccc(NC(=O)C2CCCN2S(=O)(=O)c2ccc(C)cc2)cc1 (configuration not stated)	9	5	0	-1	3
O=C(Nc1ccc(S(=O)(=O)N2CCOCC2)cc1)c1cccc(Br)c1	8	7	0	31*	12
O=[N+]([O-])c1ccc2c(c1)/C(=N\O)c1ccccc1-2	0	-1	0	-3	-30
CCN1C2=NCCCN2c2ccccc21	10	1	0	11*	-6
COc1ccc(/C=C/C(=O)c2cc(F)ccc2OC(=O)c2ccc(OC)c(OC)c2)cc1OC	4	-1	-1	0	2
COc1ccc2[nH]c(C)c(CCNC(=S)Nc3ccc(F)cc3)c2c1	8	3	0	12*	3
O=C(c1cc([N+](=O)[O-])ccc1N1CCOCC1)N1CCCCC1	4	3	0	1	-10
COc1ccc(/C=N/OC(=O)Nc2ccc(Cl)cc2)c(OC)c1	2	2	0	10*	11
CSc1ccc(S(=O)(=O)N2CCC(C(=O)Nc3ccc(NC(C)=O)cc3)CC2)cc1	6	0	0	2	1
Cc1nc(N)sc1C(=O)N/N=C/c1c[nH]c2ccccc12	3	-6	0	24*	-8
O=C(CSc1ncn(-c2ccccc2)n1)Nc1nc2ccccc2s1	12	2	0	22*	16
O=C(Nc1ccc(Br)cc1)c1cccn1-c1ncc(C(F)(F)F)cc1Cl	18	8	0	13*	42
O=C(CSc1ncc(-c2ccc(F)cc2)[nH]1)Nc1cccc(O)c1	0	-2	0	16*	-3
O=C(N/N=C/c1ccc(Br)s1)c1c[nH]c2ccccc12	-4	1	0	25*	11
O=C(COC(=O)C1CCN(S(=O)(=O)c2cccs2)CC1)Nc1ccccc1	6	3	0	-1	0
O=C(CO/N=C/c1cccc([N+](=O)[O-])c1)Nc1ccc2ccccc2c1	13	6	0	13*	22
CCOc1ncccc1C(=O)N(CCC(C)C)c1c(N)n(Cc2ccccc2)c(=O)[nH]c1=O	-9	-1	0	3	-6
CCOc1ccccc1Nc1ccnc2cc(Cl)ccc12	-14	-4	3	228*	13
O=C(Nc1ccccc1)c1ccccc1CCc1ccccc1	4	0	0	-13	13
SMILES	ADAM10 inh	ADAM17 inh	aDG glyco up	NR3A LBD binder	FAS-TE inh
CCN(CC)c1ccc(CNC23CN4CN(CN(C4)C2)C3)cc1	6	6	0	3	-7
Oc1cccc(/C=N/Nc2cccc3cccnc23)c1	0	-7	0	32*	14
Cc1ccc([N+](=O)[O-])cc1-c1ccc(/C=C(\C#N)c2[nH]nc(N)c2C#N)o1	7	2	0	17*	-16
Cc1ccc(-c2ccc(CN3C(CC(C)C)C(=O)N(Cc4cn(CCC5OCCCO5)nn4)CCS3(=O)=O)cc2)cc1 (configuration not stated)	14	6	0	.	19
Cc1nnn(-c2nonc2N)c1C(=O)N/N=C/c1ccccc1O	0	2	0	30*	-2
CCOC(=O)c1sc(NC(=O)c2c(CC)noc2C)nc1C	4	2	0	19*	-2
O=c1cc(-c2ccc(O)c(-c3c(O)cc(O)c4c(=O)cc(-c5ccc(O)cc5)oc34)c2)oc2cc(O)cc(O)c12	14	6	0	18*	29
COc1ccc(/C=C2\Cc3ccccc3C2=O)cc1OC	-4	-4	0	13*	1
CCOc1ccc(NC(=S)Nc2ccc(F)cc2)cc1	-2	-3	0	-8	-4
COc1ccccc1CC(=O)NNS(=O)(=O)c1ccccc1[N+](=O)[O-]	3	-2	0	-2	-4
Cc1ccc(/C(N)=N/OC(=O)N2CCOCC2)cc1	-2	-3	0	-1	-2
CCCNC(=O)C1CN(C(=O)c2nn(Cc3ccccc3)c(=O)c3ccccc23)c2ccccc2O1 (configuration not stated)	-12	-1	0	-1	7
CC1CCN(Cc2ccc(-c3nnn(CC(=O)Nc4ccccc4Cl)n3)cc2)CC1	-1	4	2	-2	2
COc1ccc2nc(NC(=O)CSc3ccccc3)sc2c1	10	9	0	31*	11
Nc1c(S(=O)(=O)c2cccs2)c2nc3ccccc3nc2n1/N=C/c1cccc(O)c1	-13	-9	-1	28*	20
CC(Oc1ccc(Cl)cc1Cl)C(=O)Nc1cccc(O)c1 (configuration not stated)	-5	-1	0	0	1
CCOC(=O)/C(C#N)=C1/C=CN(c2ccccc2)C=N1	7	6	0	14*	0
Nc1nc2cc3ccccc3cc2[nH]c1=O	-9	-9	0	-6	-5
CC1=NN(C(N)=S)C(=O)C1N=Nc1ccccc1Cl (configuration not stated)	-2	-1	0	3	-1
